Experimental data from PubChem BioAssay (NCATS).
Inconclusive results are not listed. Calls of active or inactive are those of the source. Calls follow the shape of the full dose curve.

Assay: Cytotoxicity counterscreen for inhibitors of SARS-CoV-2 cell entry (AID 1645845); also: nearly all actives have a fitted effect of over 50% in size; as to activity change, negative = cytotoxicity: % is scaled to controls: 0 for no effect and ±100 for the full control effect
Details: cell viability (SARS-CoV-2 entry assay cells); series mostly up to 57.1 µM; activity change, negative = cytotoxicity: at the top concentration
In short: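 Counterscreen run in the same HEK293-ACE2 line as the pseudotyped-particle entry assay, without particles. Viability after 48 h at 37 C was read as ATP luminescence, scaled between cell-containing and cell-free wells.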
Potency is read from the fitted curve at half-maximal effect.

SMILES	activity change, negative = cytotoxicity	outcome	Potency
O=C(O)c1ccc(CCCc2ccc(OCCc3ccc(F)cc3)cc2)o1	-0.717% (inactive)		
Cn1cc(-c2ccc(-c3cncc(Cl)c3N3CCC4(CCNC4=O)CC3)cc2)cn1	0.736% (inactive)		
CC(C)C[C@H](NC(=O)[C@H](Cc1ccccc1)NC(=O)OCc1ccccc1)C(=O)C=O		inactive	
C/C(=N\NC(=O)c1cccc(S(=O)(=O)N2CCOCC2)c1)c1cc(Cl)ccc1O	-15% (inactive)		
COCCNCc1ccc(-c2cc3nccc(Oc4ccc(NC(=O)C5(C(=O)Nc6ccc(F)cc6)CC5)cc4F)c3s2)nc1	-3.89% (inactive)		
O=C1NC(=O)/C(=C\c2ccc(-c3ccc(F)cc3)o2)S1	1.69% (inactive)		
COc1cc(N2CCN(C)CC2)ccc1Nc1nccc(-c2cn(C)c3cnccc23)n1	-23.5% (inactive)		
CC(C)(O)CNc1ncc(-c2ccnc(Nc3ccncc3)n2)c(CC2CC2)n1			25.1 µM (active)
c1ccc(-c2cc(CCC3CCNCC3)c3ccccc3n2)cc1		inactive	
CC(=O)O/N=C1\C(=O)N(Cc2cc(Cl)ccc2Cl)c2ccc(Cl)cc21	-28.2% (inactive)		
Nc1nc(Nc2ccc3c(c2)CC[C@@H](N2CCCC2)CC3)nn1-c1cc2c(nn1)-c1ccccc1CCC2	-16.5% (inactive)		

Assay: Primary qHTS to identify inhibitors of SARS-CoV-2 cell entry (AID 1645846); also: nearly all actives have a fitted effect of over 45% in size
Details: SARS-CoV-2 pseudovirus cell entry assay, luminescence; activity change, negative = inhibition: at 57.1 µM (top of the series) unless noted
In short: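 Inhibition of spike-mediated entry was scored in human ACE2-transfected Expi293F cells. Particles were MLV-pseudotyped with Wuhan-Hu-1 S carrying a 19-aa C-terminal deletion; signal was luciferase after two days, scaled between spike PP and fusion-protein-free PP.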

SMILES	outcome	Potency	activity change, negative = inhibition [%]
c1ccc2c(-c3cnn4cc(-c5ccc(OCCN6CCOCC6)cc5)cnc34)ccnc2c1	inactive [at 27.1 µM]		
CC(C)C[C@H](NC(=O)[C@H](Cc1ccccc1)NC(=O)OCc1ccccc1)C(=O)C=O		14.1 µM (active)	
Cc1nc2ccc(-n3ncc(C(=O)c4cc5ccccc5[nH]4)c3N)cc2[nH]1		11.2 µM (active)	
COCCN1CCN(Cc2ccc(-c3n[nH]c4c3C(=O)c3c(NC(=O)NN5CCOCC5)cccc3-4)cc2)CC1			-93.4
COCCNCc1ccc(-c2cc3nccc(Oc4ccc(NC(=O)C5(C(=O)Nc6ccc(F)cc6)CC5)cc4F)c3s2)nc1			-25.9
Nc1nc(OC(c2ccc(-c3cccc(F)c3)cc2)C(F)(F)F)cc(-c2ccc(C[C@H](N)C(=O)O)cc2)n1 (stereo partly specified)	inactive		
O=C1NC(=O)/C(=C\c2ccc(-c3ccc(F)cc3)o2)S1	inactive		
CC(C)(O)CNc1ncc(-c2ccnc(Nc3ccncc3)n2)c(CC2CC2)n1		10 µM (active)	
Nc1nc(Nc2ccc3c(c2)CC[C@@H](N2CCCC2)CC3)nn1-c1cc2c(nn1)-c1ccccc1CCC2		12.6 µM (active)	
Cn1c(NC[C@@H](N)Cc2ccccc2)nc(-c2ccncc2)c(-c2ccc3ccccc3c2)c1=O		28.2 µM (active)	
